# Source: PubChem BioAssay AID1224861 (National Center for Advancing Translational Sciences (NCATS), 2016)
# Inconclusive results are not listed. A call without a number means that no potency is given here. Calls of active or inactive are those of the source. Calls come from the whole dose curve; as a rule, active = well fitted cell-killing curve with a large enough effect; inconclusive = small, poorly fitted or top-dose-only effect, or effect the other way; inactive = flat fitted curve, though single readings scatter.
# Assay: Compound cytotoxicity measured by an ATP content assay as a counter-screen for lead compounds in human astrocytes
# Outline: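 Cytotoxicity expressed as percent inhibition of cell viability from ATP-dependent luminescence, read after 10 min at room temperature with 1:1 kit reagent. Compound exposure times matched the primary screens, e.g. 6, 24 or 72 h, in cultured human astrocytes.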
row,Structure (SMILES),Potency
1,CCOCCOC(=O)/C=C/c1ccc(OC)cc1,inactive
2,N#C/C(=C\c1ccc(O)c(O)c1)C(=O)Nc1ccccc1,inactive
3,COc1cccc2c1C(=O)c1c(O)c3c(c(O)c1C2=O)C[C@@](O)(C(=O)CO)C[C@@H]3O[C@H]1C[C@H](N)[C@H](O[C@@H]2CCCCO2)[C@H](C)O1,inactive
4,NC(N)=NN=C(/C=C/c1ccc([N+](=O)[O-])o1)/C=C/c1ccc([N+](=O)[O-])o1,3460 nM (active)
5,Cc1csc(NC(=O)c2sc3nc4c(c(C(F)(F)F)c3c2N)CCC4)n1,3460 nM (active)
6,O[C@@H](COc1cccc2ncccc12)CN1CCN(C2c3ccccc3[C@@H]3[C@H](c4ccccc42)C3(F)F)CC1 (some centres not stated),inactive
7,O=C(Nc1cc2cc[nH]c2cn1)c1ccccc1,489 nM (active)
8,CC1(C)OC2=C(C(=O)c3ccccc3C2=O)[C@H](NCc2ccccc2)[C@H]1O,8910 nM (active)
9,COCCn1c2c([n+](Cc3cnccn3)c1C)C(=O)c1ccccc1C2=O,138 nM (active)
10,O=c1c2ccccc2nc2n1CCc1c-2[nH]c2ccccc12,inactive
11,N[C@H](CSC(c1ccccc1)(c1ccccc1)c1ccccc1)C(=O)O,inactive
12,O=C(O)[C@@H](c1ccc(OCc2ccc3ccccc3n2)cc1)C1CCCC1,inactive
13,Cc1c(N)c(=O)n(-c2ccccc2)n1C,inactive
14,CN(C)CCCSc1ccccc1NC(=O)/C=C/c1ccccc1,inactive
15,CN(C)c1ccc(C(=C2C=CC(=[N+](C)C)C=C2)c2ccccc2)cc1,inactive
16,Cc1oncc1C(=O)Nc1ccc(C(F)(F)F)cc1,inactive
17,O=C(Oc1ccccc1)c1cccc(C(=O)Oc2ccccc2)c1,inactive
18,Nc1cc(C(F)(F)F)ccc1S,inactive
19,CC=CC[C@@H](C)C(=O)[C@H]1C(=O)N[C@@H](C(C)C)C(=O)N(C)CC(=O)N(C)[C@@H](CC(C)C)C(=O)N[C@@H](C(C)C)C(=O)N(C)[C@@H](CC(C)C)C(=O)N[C@@H](C)C(=O)N[C@H](C)C(=O)N(C)[C@@H](CC(C)C)C(=O)N(C)[C@@H](CC(C)C)C(=O)N(C)[C@@H](C(C)C)C(=O)N1C,inactive

row,Structure (SMILES),Potency
1,O=C(O)[C@H](CC(=O)N1C[C@@H]2CCCC[C@H]2C1)Cc1ccccc1,inactive
2,O=C1c2ccccc2-[n+]2ccc3c([nH]c4ccccc43)c21,4350 nM (active)
3,O=C(Nc1ccc([N+](=O)[O-])cc1Cl)c1cc(Cl)ccc1O,1090 nM (active)
4,C=CCCCCCCCCC(=O)O,inactive
5,CC(=O)OC(C)OC(=O)C(C)c1ccc(-c2ccccc2)c(F)c1 (configuration not stated),inactive
6,O=C(/C=C/c1ccc(O)cc1)c1ccc(O)cc1O,inactive
7,CCCC(=O)OC[C@@H](OC(=O)CCC)[C@@H](OC(=O)CCC)[C@H](Cn1c2nc(=O)[nH]c(=O)c-2nc2cc(C)c(C)cc21)OC(=O)CCC,inactive
8,COc1cc2nc(-c3ccc(N4CCN(C)CC4)cc3)nc(NCCN3CCOCC3)c2cc1OC,inactive
9,O=C(/C=C/c1ccccc1)NCCO,inactive
10,c1ccc2[nH]c(-c3cscn3)nc2c1,inactive
11,Cc1nc(N)sc1-c1ccnc(Nc2ccc(N3CCOCC3)cc2)n1,inactive
12,CN1CC(=O)N2C(Cc3c([nH]c4ccccc34)[C@H]2c2ccc3c(c2)OCO3)C1=O (some centres not stated),inactive
13,N#CC1(c2ccc(NC(=O)c3cccnc3NCc3ccncc3)cc2)CCCC1,inactive
14,CC(C(=O)O)c1ccc(-c2ccccc2)c(F)c1 (configuration not stated),inactive
15,COc1cc(NC(C)CCCN)c2ncccc2c1 (configuration not stated),inactive
16,CC[C@]1(O)C[C@H]2CN(CCc3c([nH]c4ccccc34)[C@@](C(=O)OC)(c3cc4c(cc3OC)N(C=O)[C@H]3[C@@](O)(C(=O)OC)[C@H](OC(C)=O)[C@]5(CC)C=CCN6CC[C@]43[C@@H]65)C2)C1,inactive
17,CC(C)(C)OC(=O)CN(Cc1ccc(Cl)cc1)Cc1ccc([N+](=O)[O-])s1,inactive
18,O=c1[nH]nc(Sc2ncc([N+](=O)[O-])s2)n1-c1ccc2c(c1)OCCO2,1230 nM (active)
